Test results from PubChem BioAssay (NCATS).
Several values for one entry are separate records, joined by “and”; a condition that tells them apart may be missing. Equal entries are not always repeated. Records with an inconclusive call do not appear. Activity calls are given as the source filed them. Unless noted, the call rests on the fitted dose curve; in most records, active means well fitted curve in the direction sought with a large enough effect; inconclusive means small, poorly fitted or top-dose-only effect, or another doubt; inactive means no such curve, though single readings can be large; an effect the other way counts as inactive or inconclusive.

Tests used:
[1] = Validation screen for inhibitors of Lassa infection (AID 463096; calls by dose curve; further: potency means the concentration at half of the fitted maximal effect)
[2] = Quantitative high throughput screen for delayed death inhibitors of the malarial parasite plastid, 48 hour incubation (AID 488752); further: nearly all actives have a fitted effect of over 65% in size; further: potency means the concentration at half of the fitted maximal effect
Outline: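 Erythrocytes infected with P. falciparum carrying an integrated firefly luciferase reporter (2% hematocrit, 0.1% parasitemia final) were exposed to compounds in RPMI 1640/0.5% Albumax for 48 h at 37 C, 5% CO2. Growth inhibition was scored as reduced luminescence.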

[3] = High Content Imaging Cell-Based qHTS for Inhibitors of the mTORC1 Signaling Pathway in MEF Cells (AID 2667); further: potency means the concentration at half of the fitted maximal effect
Outline: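 MEF (Tsc2-/-, p53-/-, WT Tsc2 re-expressed); cpd 24 h, 37 °C; PFA fix; Alexa-488 anti-p-rpS6 Ser235/236, PI, Hoechst; IN Cell imaging; Hoechst/Alexa-488 intensity ratio; % active cells, thresholds set from rapamycin and DMSO wells.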

[4] = Validation screen for small molecules that induce DNA re-replication in MCF 10A normal breast cells (AID 463097); further: nearly all actives have a fitted effect of over 60% in size; further: potency means the concentration at half of the fitted maximal effect
Outline: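 Following 48 hr compound incubation (37 C, 5% CO2), MCF 10A cells receive Hoechst for 40 min at 37 C. Nuclei are then scanned (excitation 405 nm, emission 500-530 nm) for total fluorescence intensity.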

[5] = target: Ubiquitin carboxyl-terminal hydrolase 2 (Homo sapiens) (UniProt O75604); experiment: qHTS Validation Assay for Inhibitors of Ubiquitin-specific Protease USP2a Using CHOP2 as the Reporter (AID 463106)
Sequence of Ubiquitin carboxyl-terminal hydrolase 2 (Homo sapiens) (O75604 whole entry, looked up): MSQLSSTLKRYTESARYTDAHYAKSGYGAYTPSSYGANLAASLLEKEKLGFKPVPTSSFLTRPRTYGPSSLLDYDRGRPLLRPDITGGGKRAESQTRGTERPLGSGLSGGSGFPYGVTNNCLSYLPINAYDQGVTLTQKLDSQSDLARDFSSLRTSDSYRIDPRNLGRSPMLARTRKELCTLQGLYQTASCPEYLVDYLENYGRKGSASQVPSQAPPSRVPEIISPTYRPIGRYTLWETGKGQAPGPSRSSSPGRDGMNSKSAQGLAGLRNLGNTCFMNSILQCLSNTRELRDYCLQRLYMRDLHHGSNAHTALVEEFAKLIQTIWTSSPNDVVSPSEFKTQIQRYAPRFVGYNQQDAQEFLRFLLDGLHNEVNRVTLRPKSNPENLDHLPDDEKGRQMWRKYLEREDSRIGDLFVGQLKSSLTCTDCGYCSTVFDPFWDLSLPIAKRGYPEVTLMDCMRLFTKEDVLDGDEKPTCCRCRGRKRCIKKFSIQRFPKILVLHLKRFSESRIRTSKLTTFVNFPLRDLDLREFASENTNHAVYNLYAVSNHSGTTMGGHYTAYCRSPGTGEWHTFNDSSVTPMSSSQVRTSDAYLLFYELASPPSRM
Outline: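 USP2 core (10nM final) was preincubated with compound for 30min at RT in 20mM Tris-HCl pH 8.0, 2mM CaCl2, 2mM beta-mercaptoethanol, 0.05% CHAPS. Ub-CHOP2 and reporter substrate (25nM each) were added, and fluorescence (Ex 485/Em 531nm) was read after 60min.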

[6] = target: DNA polymerase III PolC-type (Bacillus subtilis (strain 168)) (UniProt P13267); experiment: qHTS Validation Assay for the Inhibitors of DNA Replication in Gram-Positive Bacteria (AID 485295); further: potency means the concentration at half of the fitted maximal effect
Sequence of DNA polymerase III PolC-type (Bacillus subtilis (strain 168)) (P13267 whole entry, looked up): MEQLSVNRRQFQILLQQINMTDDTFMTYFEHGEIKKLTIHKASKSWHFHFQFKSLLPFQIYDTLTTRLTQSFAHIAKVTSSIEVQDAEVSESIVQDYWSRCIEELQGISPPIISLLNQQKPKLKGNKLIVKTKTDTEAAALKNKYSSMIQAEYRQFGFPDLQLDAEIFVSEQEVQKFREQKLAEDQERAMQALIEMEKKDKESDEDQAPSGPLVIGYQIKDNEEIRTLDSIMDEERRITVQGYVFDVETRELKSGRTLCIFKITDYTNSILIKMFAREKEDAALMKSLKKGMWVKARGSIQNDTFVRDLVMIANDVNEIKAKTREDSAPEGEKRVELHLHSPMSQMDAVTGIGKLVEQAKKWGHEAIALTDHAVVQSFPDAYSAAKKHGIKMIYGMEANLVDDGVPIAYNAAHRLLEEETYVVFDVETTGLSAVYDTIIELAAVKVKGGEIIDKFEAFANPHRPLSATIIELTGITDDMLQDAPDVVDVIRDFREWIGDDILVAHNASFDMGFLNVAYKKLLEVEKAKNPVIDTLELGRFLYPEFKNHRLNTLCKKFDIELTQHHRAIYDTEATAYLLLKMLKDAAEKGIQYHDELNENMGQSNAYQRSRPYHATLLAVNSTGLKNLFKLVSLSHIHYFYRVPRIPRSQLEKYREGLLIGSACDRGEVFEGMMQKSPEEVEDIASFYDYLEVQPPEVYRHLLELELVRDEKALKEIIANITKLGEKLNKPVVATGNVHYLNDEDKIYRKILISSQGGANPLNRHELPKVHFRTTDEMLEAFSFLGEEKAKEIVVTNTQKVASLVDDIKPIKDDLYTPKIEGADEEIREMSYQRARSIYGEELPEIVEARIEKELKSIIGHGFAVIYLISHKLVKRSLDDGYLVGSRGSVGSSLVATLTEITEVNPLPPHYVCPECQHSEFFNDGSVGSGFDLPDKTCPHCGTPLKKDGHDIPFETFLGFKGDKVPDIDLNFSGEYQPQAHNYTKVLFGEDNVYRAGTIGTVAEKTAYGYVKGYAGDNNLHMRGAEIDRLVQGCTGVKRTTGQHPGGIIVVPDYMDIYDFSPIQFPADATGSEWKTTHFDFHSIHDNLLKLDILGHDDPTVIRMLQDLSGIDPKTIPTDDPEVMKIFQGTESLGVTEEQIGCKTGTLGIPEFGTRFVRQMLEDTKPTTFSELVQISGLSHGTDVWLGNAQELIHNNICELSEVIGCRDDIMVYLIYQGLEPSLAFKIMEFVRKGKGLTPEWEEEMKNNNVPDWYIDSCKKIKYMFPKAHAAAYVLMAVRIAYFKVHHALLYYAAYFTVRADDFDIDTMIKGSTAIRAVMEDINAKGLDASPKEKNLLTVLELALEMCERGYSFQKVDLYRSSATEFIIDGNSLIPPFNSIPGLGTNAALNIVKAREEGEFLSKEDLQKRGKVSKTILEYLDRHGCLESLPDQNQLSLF
Outline: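 Inhibition of DNA synthesis by the reconstituted PolC holoenzyme, monitored through PicoGreen staining of dsDNA formed from ssM13Gori, dNTPs and NTPs, with compound preincubation and room-temperature reaction.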

[7] = target: Tumor susceptibility gene 101 protein (Homo sapiens) (UniProt Q99816); experiment: qHTS Validation Assay for Iinhibitors of HIV-1 Budding by Blocking the Interaction of PTAP/TSG101 (AID 485342; calls by dose curve)
Sequence of Tumor susceptibility gene 101 protein (Homo sapiens) (Q99816 whole entry, looked up, the tested form may be a part): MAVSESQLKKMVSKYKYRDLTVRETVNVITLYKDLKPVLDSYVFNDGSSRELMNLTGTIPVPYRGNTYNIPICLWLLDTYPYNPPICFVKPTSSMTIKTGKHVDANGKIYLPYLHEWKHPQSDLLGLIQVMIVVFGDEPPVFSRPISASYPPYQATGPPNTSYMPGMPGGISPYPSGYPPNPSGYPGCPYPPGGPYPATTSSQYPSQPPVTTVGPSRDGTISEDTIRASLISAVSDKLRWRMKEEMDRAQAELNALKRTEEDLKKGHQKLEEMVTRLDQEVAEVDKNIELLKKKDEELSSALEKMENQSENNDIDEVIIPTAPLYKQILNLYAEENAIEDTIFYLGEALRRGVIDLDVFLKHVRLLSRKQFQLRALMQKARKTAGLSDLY
Outline: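 Compound wells held the Tsg101 binding domain (10 uM) and a FITC-conjugated PTAP peptide (50 nM) in buffer at pH 7.5 containing 0.15 M NaCl and 0.01% Tween 20; polarization was recorded after 20 min, r.t.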

[8] = qHTS Validation Assay to Find Inhibitors of Chronic Active B-Cell Receptor Signaling (AID 485345; active means well fitted curve in the direction sought with a large enough effect in the main read-out, with a control signal flat, not every such curve was filed as active)
Outline: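 TMD8 ABC-DLBCL cells with dox-inducible green luciferase–IκBα fusion and red native luciferase; compounds 46 uM–3 nM, 4 h at 37C with doxycycline in 0.5% FBS IMDM. Green/red ratio normalized to basal and 10 uM MG-132.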

[9] = target: Beta-2 adrenergic receptor (Homo sapiens) (UniProt P07550); experiment: qHTS validation assay of beta-arrestin-biased ligands of beta2-adrenergic receptor (AID 485366)
Sequence of Beta-2 adrenergic receptor (Homo sapiens) (P07550 whole entry, looked up): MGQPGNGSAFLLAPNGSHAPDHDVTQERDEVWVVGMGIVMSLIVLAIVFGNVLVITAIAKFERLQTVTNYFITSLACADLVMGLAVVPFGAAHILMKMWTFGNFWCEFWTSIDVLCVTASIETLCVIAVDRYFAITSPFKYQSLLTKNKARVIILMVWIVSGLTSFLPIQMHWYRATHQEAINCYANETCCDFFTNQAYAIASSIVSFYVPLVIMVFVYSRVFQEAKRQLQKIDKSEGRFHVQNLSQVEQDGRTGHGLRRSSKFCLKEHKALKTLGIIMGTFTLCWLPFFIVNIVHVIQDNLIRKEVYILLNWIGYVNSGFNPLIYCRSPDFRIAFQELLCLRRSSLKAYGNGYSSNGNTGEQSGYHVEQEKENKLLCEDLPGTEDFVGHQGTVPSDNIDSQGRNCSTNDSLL
Outline: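 Arrestin-recruitment (Tango) reporter: ligand-bound beta2-AR recruits beta-arrestin, releasing tTA, which upregulates luciferase. Titrations of up to 46 microM incubated 18 hr at 37 degrees C before luminescent readout.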

[10] = target: ATP-dependent 6-phosphofructokinase (Trypanosoma brucei brucei) (UniProt O15648); experiment: qHTS Validation Assay to Find Inhibitors of T. brucei phosphofructokinase (AID 485368); further: potency means the concentration at half of the fitted maximal effect
Sequence of ATP-dependent 6-phosphofructokinase (Trypanosoma brucei brucei) (O15648 whole entry, looked up): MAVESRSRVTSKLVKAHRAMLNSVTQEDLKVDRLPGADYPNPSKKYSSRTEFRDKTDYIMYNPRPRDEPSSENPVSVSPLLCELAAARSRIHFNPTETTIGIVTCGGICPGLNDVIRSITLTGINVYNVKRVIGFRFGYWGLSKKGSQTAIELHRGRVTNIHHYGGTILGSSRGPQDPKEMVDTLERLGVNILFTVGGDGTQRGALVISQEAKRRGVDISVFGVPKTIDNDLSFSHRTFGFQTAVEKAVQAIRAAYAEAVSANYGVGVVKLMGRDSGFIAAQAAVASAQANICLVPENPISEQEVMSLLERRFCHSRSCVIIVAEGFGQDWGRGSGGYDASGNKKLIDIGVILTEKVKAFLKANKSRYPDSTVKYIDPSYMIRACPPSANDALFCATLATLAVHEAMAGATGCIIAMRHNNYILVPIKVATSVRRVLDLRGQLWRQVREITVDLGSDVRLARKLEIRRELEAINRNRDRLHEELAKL
Outline: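 Steps: substrate mix (0.5 mM F6P, 0.1 mM ATP, MgCl2, TEA pH 8.0); compound; 1.25 nM T. brucei PFK; 45 min RT; ATP depletion 10 min; ADP-to-ATP detection 10 min; luminescence read; curve fitting and classification.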

[11] = target: M-phase phosphoprotein 8 (Homo sapiens) (UniProt Q99549); experiment: qHTS Validation Assay for Inhibitors for MPP8 Chromodomain Interactions with Methylated Histone Tails (AID 488949); further: nearly all actives have a fitted effect of over 55% in size; further: potency means the concentration at half of the fitted maximal effect
Sequence of M-phase phosphoprotein 8 (Homo sapiens) (Q99549 whole entry, looked up): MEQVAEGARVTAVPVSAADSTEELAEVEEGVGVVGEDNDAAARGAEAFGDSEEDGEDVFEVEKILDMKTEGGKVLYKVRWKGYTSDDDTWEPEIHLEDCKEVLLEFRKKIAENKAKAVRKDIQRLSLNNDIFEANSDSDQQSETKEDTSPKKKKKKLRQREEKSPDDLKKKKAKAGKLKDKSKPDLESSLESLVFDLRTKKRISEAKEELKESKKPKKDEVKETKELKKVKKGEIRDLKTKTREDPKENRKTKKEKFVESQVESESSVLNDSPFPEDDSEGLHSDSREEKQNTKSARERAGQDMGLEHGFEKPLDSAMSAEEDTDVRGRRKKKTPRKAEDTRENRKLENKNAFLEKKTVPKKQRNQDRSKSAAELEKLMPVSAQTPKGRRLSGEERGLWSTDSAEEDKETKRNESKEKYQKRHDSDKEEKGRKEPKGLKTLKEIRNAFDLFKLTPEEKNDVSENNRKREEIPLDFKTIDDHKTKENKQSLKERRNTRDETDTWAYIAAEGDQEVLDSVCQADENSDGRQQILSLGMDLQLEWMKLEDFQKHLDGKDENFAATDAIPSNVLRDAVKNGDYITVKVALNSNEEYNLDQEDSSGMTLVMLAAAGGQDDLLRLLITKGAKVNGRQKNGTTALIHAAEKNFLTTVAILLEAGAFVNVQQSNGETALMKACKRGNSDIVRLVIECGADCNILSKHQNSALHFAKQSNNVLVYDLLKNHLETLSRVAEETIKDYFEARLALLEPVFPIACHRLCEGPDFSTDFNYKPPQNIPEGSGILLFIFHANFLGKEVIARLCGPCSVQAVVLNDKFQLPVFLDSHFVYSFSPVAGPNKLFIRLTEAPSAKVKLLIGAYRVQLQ
Outline: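 Chemiluminescent proximity assay: histidine-tag capture via nickel acceptor beads, biotin peptide via streptavidin donor beads. Protein and peptide each at 50 nM, pH 7.4, with 30 min incubations at room temperature for complex formation, compound exposure and bead binding.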

[12] = Cytometric Cell-Based qHTS for Inhibitors of the mTORC1 Signaling Pathway in MEF (Tsc2-/-, p53-/-) Cells (AID 2660);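 further: percent of cells above a phospho-rpS6 to PI ratio cutoff in each well; series mostly up to about 38 µM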
Outline: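 Immunofluorescence qHTS of rpS6 Ser235/236 phosphorylation: MEFs (Tsc2-/-, p53-/-) treated 24 h, 37 C, in DMEM + 10% FBS. Alexa-488 signal normalized to PI count, referenced to rapamycin (7.5 nM) and DMSO; PI cell number recorded for viability.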

[13] = Cytometry Cell-Based qHTS for Inhibitors of the mTORC1 Signaling Pathway in MEF cells (AID 2668);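 further: Tsc2-/- p53-/- mouse embryonic fibroblasts stably re-expressing wild-type Tsc2; percent cells positive for phospho-rpS6 Ser235/236 relative to propidium iodide stain; series mostly up to about 38 µM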
Outline: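 In MEFs grown in DMEM + 10% FBS, a 24 hrs compound exposure preceded imaging of phospho-rpS6 Ser235/236 by laser-scanning cytometry.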

[14] = target: Thioredoxin reductase 1, cytoplasmic (Rattus norvegicus) (UniProt O89049); experiment: qHTS Assay for Inhibitors of Mammalian Selenoprotein Thioredoxin Reductase 1 (TrxR1) (AID 488773); details: Potency: inhibition; further: nearly all actives have a fitted effect of over 40% in size; further: potency means the concentration at half of the fitted maximal effect
Outline: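 Steps: enzyme (90 nM) plus NADPH (400 uM final), 5 min at ~22 deg C; compound added, 15 min; selenite (400 uM final) added; fluorescence followed for 8 min. Concentration-response curves derived from the normalized delta values.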

[15] = target: Flap endonuclease 1 (Homo sapiens) (UniProt P39748); experiment: qHTS Validation Assay for the Inhibitors of Human Flap endonuclease 1 (FEN1) (AID 488816); further: potency means the concentration at half of the fitted maximal effect
Sequence of Flap endonuclease 1 (Homo sapiens) (P39748 whole entry, looked up): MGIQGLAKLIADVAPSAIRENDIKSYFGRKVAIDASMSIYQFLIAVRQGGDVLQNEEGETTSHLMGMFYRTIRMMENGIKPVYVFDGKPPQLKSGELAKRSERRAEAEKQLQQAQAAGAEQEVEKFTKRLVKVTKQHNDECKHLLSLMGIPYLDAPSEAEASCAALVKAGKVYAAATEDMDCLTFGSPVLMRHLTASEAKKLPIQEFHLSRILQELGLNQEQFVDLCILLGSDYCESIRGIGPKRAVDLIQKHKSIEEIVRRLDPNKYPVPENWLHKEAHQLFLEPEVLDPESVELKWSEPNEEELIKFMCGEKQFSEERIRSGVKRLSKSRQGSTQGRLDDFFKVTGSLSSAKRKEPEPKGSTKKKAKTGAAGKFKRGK
Outline: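 FEN1, dispensed as a 10 nM reagent, was preincubated with pin-transferred compounds for 15 min at room temperature before substrate was added (50 nM final). Plates were read at 0 and 15 min, and a four-parameter Hill equation was fitted to the concentration-response data.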

[16] = target: Thioredoxin reductase 1, cytoplasmic (Rattus norvegicus) (UniProt O89049); experiment: qHTS Assay for Substrates of Mammalian Selenoprotein Thioredoxin Reductase 1 (TrxR1) (AID 488772);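 further: NADPH fluorescence in the first read after selenite addition and not the 8 min delta; series mostly up to about 57 µM; a drop in NADPH fluorescence below the no-compound background marks a TrxR1 substrate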
Outline: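 Quantitative HTS in Tris-HCl buffer at pH 7.5 with EDTA and Tween-20, using rat TrxR1, 400 uM NADPH and 400 uM selenite (final). A fall in initial NADPH fluorescence relative to background marked substrate behaviour.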

[17] = High Content Imaging Cell-Based qHTS for Inhibitors of the mTORC1 Signaling Pathway in MEF (Tsc2-/-, p53-/-) Cells (AID 2666);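 further: percent of cells scored positive for phospho-rpS6 Ser235/236 immunostaining by imaging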
Outline: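 Read-out: % positive cells per well, with thresholds from highest- and lowest-signal wells, based on phospho-rpS6 (Ser235/236) intensity normalized to Hoechst nuclear stain. Cells: Tsc2-/-, p53-/- MEFs carrying empty vector; compound 24 hrs, 37 degree Celsius.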

[18] = Quantitative high throughput screen for delayed death inhibitors of the malarial parasite plastid, 96 hour incubation (AID 488745); further: nearly all actives have a fitted effect of over 70% in size; further: potency means the concentration at half of the fitted maximal effect
Outline: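 P. falciparum carrying an integrated firefly luciferase reporter, grown in erythrocytes (2% hematocrit, 0.1% parasitemia final) in RPMI 1640/0.5% Albumax, was exposed to compound for 96 h (two generations) at 37 C, 5% CO2. Luminescence decrease indicated growth inhibition.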

Measured: Potency

O=P(O)(O)C(Cl)(Cl)P(=O)(O)O
inactive: [1] | [2]

CN(N=O)c1cc(O)ccc1O
active: [6] 23.8 µM | [10] 7.57 µM | [11] 8.91 µM
inactive: [3] | [1] | [4] | [5] | [7] | [8] | [9] | [2]

N#CCCN
inactive: [12] | [3] | [13] | [6] | [8] | [9] | [10] | [14] | [15] | [11]

C=CCN1CCc2cccc3c2[C@H]1Cc1ccc(O)c(O)c1-3
active: [3] 7.36 µM
inactive: [12] | [6] | [7] | [9] | [16] | [15]

CCCCCCC(C)(C)c1ccc([C@@H]2C[C@H](O)CC[C@H]2CCCO)c(O)c1
inactive: [3] | [7] | [8] | [9] | [10] | [15]
active: [2] 11.7 µM

O=c1c2ccccc2[se]n1-c1ccccc1
active: [6] 4.74 µM | [10] 1.51 µM | [11] 5.01 µM and 2.99 µM
inactive: [17] | [3] | [5] | [9] | [16] | [15]

Nc1ccc(CCN2CCN(c3cccc(C(F)(F)F)c3)CC2)cc1
not listed: [13] | [15] | [17] | [18]
inactive: all other assays above

C=CCN1CC[C@]23c4c5ccc(O)c4O[C@@H]2/C(=N/N=C2\CC[C@@]4(O)C6Cc7ccc(O)c8c7[C@@]4(CCN6CC=C)[C@@H]2O8)CC[C@@]3(O)C1C5
active: [4] 15.8 µM | [18] 2.94 µM | [2] 3.29 µM
inactive: [5] | [6] | [8] | [9] | [10] | [16] | [11]

COc1ccc2c(c1OC)C(=O)OC2C1c2cc3c(cc2CCN1C)OCO3 (stereo unspecified)
inactive: [1] | [4]

CN1CCc2cc(O)cc3c2[C@H]1Cc1ccc(O)c(O)c1-3
inactive: [5] | [6] | [8] | [9] | [16]
active: [14] 13.4 µM

N#CC(C#N)=Cc1cc(O)c(O)c(O)c1
active: [11] 39.8 µM
inactive: [1] | [4] | [2]

CCN(CC)c1ncnc2c1ncn2[C@@H]1O[C@H](COP(=O)(O)OP(=O)(O)C(Br)(Br)P(=O)(O)O)[C@@H](O)[C@H]1O
inactive: [1] | [4] | [2] | [11]

Oc1ccc2c3c1O[C@H]1c4[nH]c5ccccc5c4C[C@@]4(O)C(C2)N(CC2CC2)CCC314 (stereo partly specified)
active: [1] 11.2 µM
inactive: [17] | [5] | [6] | [7] | [9] | [10] | [16] | [14]

CC(C)[C@@]1(NC(=O)[C@@H]2C[C@@H]3c4cccc5[nH]cc(c45)C[C@H]3N(C)C2)O[C@@]2(O)[C@@H]3CCCN3C(=O)[C@H](Cc3ccccc3)N2C1=O
inactive: [12] | [3] | [13] | [5] | [6] | [7] | [8] | [9] | [10] | [11]

CCn1cnc2c(Nc3cccc(Cl)c3)nc(N[C@@H]3CCCC[C@@H]3N)nc21
active: [2] 5.86 µM
inactive: [5] | [6] | [7] | [9] | [10] | [14]

CCCN1CCCC2Cc3[nH]ncc3CC21 (stereo unspecified)
inactive: [1] | [18] | [2] | [11]

CCN1C[C@@]2(COC)C3[C@@H](OC)C4[C@@H]1C3([C@@H]1C[C@]3(O)[C@H](OC(=O)c5ccccc5)[C@@H]1[C@]4(OC(C)=O)[C@@H](O)[C@@H]3OC)[C@H](OC)C[C@H]2O
not listed: [1] | [2] | [4] | [14] | [17] | [18]
inactive: all other assays above

C[N+]1(C)CCC(OC(=O)C(c2ccccc2)c2ccccc2)CC1
active: [2] 9.28 µM
inactive: [1]

Cc1c2ccncc2c(C)c2c1[nH]c1ccccc12
active: [18] 1.17 µM | [2] 1.85 µM | [15] 10.6 µM
inactive: [3] | [9] | [16]
